Results from PubChem BioAssay AID588492 (Sanford-Burnham Center for Chemical Genomics, 2011).
About 2,300 (0.64%) of roughly 360,000 compounds were called active. This is one part of a sample in which actives are shown more often than they occur.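 Rule for the calls: active = compounds giving at least 50% protection of heart cells from peroxide-induced death in the single-dose screen, raw or plate-pattern-corrected value; inactive = the rest.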

test: cardioprotection against H2O2-induced cell death, primary screen, uHTS, H9c2 cells, ATPLite luminescence (AID 588492); conditions: H9c2 cardiomyocytes, H2O2 injury protection, 2 h, at 20 µM, active compounds read high;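 note: 0% = DMSO wells with peroxide and 100% = DMSO wells without peroxide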

Structure (SMILES) | protection from H2O2 cell death
CCCC(=O)NC(Nc1ccccc1OC)C(Cl)(Cl)Cl (stereo not given) | 3% (inactive)
CC(=O)c1cccc(-c2cnc3c(NC=O)cc(-c4ccc(N(C)C)cc4)cn23)c1 | 34.4% (inactive)
CN1CCN(c2ccc(CNS(=O)(=O)c3cccc(F)c3)cc2)CC1 | 7.1% (inactive)
COc1ccc(S(=O)(=O)N2CCN(C(=S)NCC3CCCO3)CC2)cc1OC (stereo not given) | -4.4% (inactive)
CCc1nc2ccc(C(=O)N(C)Cc3ccco3)cn2c1N(C)C(=O)Cc1ccccc1 | -2.1% (inactive)
Cc1ccc(S(=O)(=O)NCCC(=O)NNC(=O)C2COc3ccccc3O2)cc1 (stereo not given) | -3.1% (inactive)
Cc1nonc1OCCn1nnnc1N | -1.7% (inactive)
O=C(NCc1cccs1)C(=O)NCC1OCCCN1S(=O)(=O)c1ccc(F)cc1 (stereo not given) | 6% (inactive)
O=C(NC(=O)N1CCSCC1)c1c(Cl)cccc1Cl | 4.6% (inactive)
S=c1[nH]c2ccccc2c2ccccc12 | 50.1% (active)
CCn1c(SC(C)C(=O)Nc2ccc(N3CCOCC3)cc2)nnc1-c1ccco1 (stereo not given) | -3.9% (inactive)
CCOC(=O)c1cnc(-n2nc(C)cc2C)nc1NNc1cc(C)nc(-c2ccccc2)n1 | 78.5% (active)
CCCCNc1ccc(C(=O)Nc2cccc(C)n2)cc1[N+](=O)[O-] | -6% (inactive)
CCC(C)(C)NC(=O)C(c1cccc(OC)c1OC)N(CC(C)C)C(=O)CCC(=O)Nc1cc(C)on1 (stereo not given) | 1.2% (inactive)
O=C(N/N=C/c1cccc2cccnc12)[C@H]1C[C@@H]1c1ccccc1 | 84.8% (active)
CN(Cc1ccccc1F)c1cc2c(c3c1ccn3C)C1CCC2O1 (stereo not given) | -4.4% (inactive)
COc1ccc2oc(C(=O)N(CC(C)C)C3CCS(=O)(=O)C3)c(C)c2c1 (stereo not given) | 2.8% (inactive)
CC(C)[C@@H]1COC(c2cccc(C3=N[C@H](C(C)C)CO3)c2)=N1 | -14.6% (inactive)
O=C(NCCc1ccccc1)/C(=C\c1ccc([N+](=O)[O-])cc1)NC(=O)c1ccccc1 | 16.6% (inactive)
CCC1(CC)NC(=O)N(CC(=O)OCC(=O)Nc2ccc(C(F)(F)F)cc2)C1=O | 4.8% (inactive)
O=C(CCS(=O)(=O)Cc1ccccc1)Nc1ccc2c(c1)OCCO2 | 0.6% (inactive)
O=C(CSCc1c(Cl)cccc1Cl)NN1C(=O)c2ccccc2C1=O | 5.5% (inactive)

Structure (SMILES) | protection from H2O2 cell death
COc1ccc(CNC(=O)C(c2ccc(O)cc2)N(Cc2ccco2)C(=O)c2snc(C(N)=O)c2N)cc1 (stereo not given) | 49% (inactive)
COc1ccc(S(=O)(=O)/N=C2\C=C(NS(=O)(=O)c3ccccc3)C(=O)c3ccccc32)cc1 | -11.4% (inactive)
CCO[C@H]1OC(C(=O)N2CCOCC2)=C[C@@H](c2ccc3c(c2)OCO3)[C@@H]1CCCO | 2.8% (inactive)
CCc1cccc(CC)c1N1C(=O)CC(Sc2ccccc2N)C1=O (stereo not given) | -0.9% (inactive)
CC(NC(=O)c1ccco1)C(=O)Nc1nc(-c2ccccn2)cs1 (stereo not given) | 10.4% (inactive)
Cc1cc(C)c2c(n1)sc1c(=O)n(-c3ccccc3)c(=O)[nH]c12 | 4.5% (inactive)
COc1ccc(-c2[nH]ncc2CN(C)Cc2cccnc2)c(F)c1 | -2.7% (inactive)
CC(C)(C)OC(=O)C[C@@H]1C/C=C\C[C@@H](CC(=O)N[C@H](CO)Cc2ccccc2)C(=O)NC[C@@H](c2ccccc2)OC1=O | 51.6% (active)
C#Cc1cc(N2CCN(C(=O)c3ccoc3)CC2)n2nc(-c3cccc(Cl)c3)cc2n1 | 84.5% (active)
CCC(=O)Oc1cccc(C(=O)Nc2ccc(-c3nnc(-c4ccco4)o3)cc2)c1 | 77.3% (active)
CC(=NNC(=S)N1CCCCCC1)c1ccccn1 | -14.3% (inactive)
Cn1c2c(c(=O)n(C)c1=O)C(c1ccc(O)cc1)Nc1ccccc1O2 (stereo not given) | 2.1% (inactive)
Cc1ccc2sc(NNC(=O)c3ccc4c(c3)OCCO4)nc2c1C | 81.8% (active)
Cc1c(C(=O)Nc2cccc(S(=O)(=O)N3CCOCC3)c2)oc2ccccc12 | 4.3% (inactive)
CC(=O)c1cccc(-c2cnc3c(NC=O)cc(-c4cccc(C(=O)N(C)C)c4)cn23)c1 | 73.1% (active)
Oc1ccccc1C=NC1CCCCC1N=Cc1ccccc1O (stereo not given) | 7.8% (inactive)
Cn1c(C(=O)NCCN2CCc3ccccc3C2)cc2c(=O)[nH]c3ccccc3c21 | 19.2% (inactive)
CCOc1cc(N2CCOCC2)c(OCC)cc1NC(=O)C1=NN(c2cccc(C)c2)C(=O)CC1 | 15.6% (inactive)
Cc1c(CC(=O)N2CCN(C(=O)C3COc4ccccc4O3)CC2)c(=O)oc2c(O)c(O)ccc12 (stereo not given) | 61.9% (active)
O=C(COc1ccccc1)Nc1nonc1NC(=O)COc1ccccc1 | -3.9% (inactive)
N#Cc1ccc(OCC(=O)Nc2nc(-c3ccccn3)cs2)cc1 | 69.2% (active)
O=C(Nc1ccc(Cl)cc1)c1cccc(OC(=S)N2CCOCC2)c1 | -15.8% (inactive)

Structure (SMILES) | protection from H2O2 cell death
C=CCn1c(Cn2nnc3ccccc32)nnc1SCC(=O)N/N=C/c1cc(Br)cc(OC)c1O | 9.5% (inactive)
O=C(COc1cccc2c1CCNC2=O)NC1CCCCC1 | 56.1% (active)
COc1ccc(-c2ccc(C(=O)NC(C)C)c3occc23)c(C)c1 | 5.9% (inactive)
COc1ccc(OC)c(CN2C(=O)CCC2(C)C(=O)NC2CCCCCC2)c1 (stereo not given) | 1.4% (inactive)
COc1ccc(CCNC(=O)CCn2c(=O)c3ccccc3n(CC(=O)NCC3CCCO3)c2=O)cc1OC (stereo not given) | 7.8% (inactive)
Cc1ccc(OCC(=O)Nc2ccc3oc(=O)ccc3c2)cc1C | 0.6% (inactive)
COc1ccc(OC)c(Nc2nc(-c3ccc(O)c(O)c3)cs2)c1 | 52% (active)
CCCCC(=O)Nc1ccc2c(c1)C(=O)NC2=O | 9.9% (inactive)
O=C(c1cccnc1)N1CCN(S(=O)(=O)c2cccs2)CC1 | 10.1% (inactive)
CCC(CC)C(=O)Nc1c2c(nn1-c1ccc(C)cc1)CS(=O)(=O)C2 | -4.5% (inactive)
O=C(OCc1nnc(-c2ccccc2)o1)c1cc(=O)[nH]c2ccccc12 | 3.9% (inactive)
Cc1cc(=O)oc2c(C)c(OCC(=O)NCCc3ccc(S(N)(=O)=O)cc3)ccc12 | -0.5% (inactive)
COc1ccc(S(=O)(=O)N2CCCCCC2)cc1NC(=O)Cc1ccc(OC)c(OC)c1 | 4% (inactive)
CC(C)c1nnc(NC(=O)C2CC(=O)N(CCc3ccc(F)cc3)C2)s1 (stereo not given) | -4.8% (inactive)
CC12CCC(=O)N1C(C(=O)Nc1ccc(F)c(F)c1F)CS2 (stereo not given) | 0.6% (inactive)
[O-][n+]1ccc(OCc2ccccc2)cc1 | -5.2% (inactive)
CC(C)=CCc1c(O)c(CC=C(C)C)c2occ(-c3ccc(O)cc3)c(=O)c2c1O | -14.3% (inactive)
Cc1nc(N2CCN(c3ccccn3)CC2)c2c(C)c(C(=O)Nc3ccc(F)cc3)sc2n1 | 71.4% (active)
COc1ccc(NC(=O)CCS(=O)(=O)c2cc3c(cc2Cl)NC(=O)CO3)cc1OC | 7.8% (inactive)
COc1cccc(/C=C/C(=O)OCC(=O)N2CCN(c3ccccc3)CC2)c1 | 2% (inactive)
CCc1nc2ccc(C(=O)NCCNC(C)=O)cn2c1N(CC)Cc1cccc(Br)c1 | 4.8% (inactive)
Cc1nc(N2CCN(c3ccccn3)CC2)c2c(C)c(C(=O)Nc3ccc(F)c(Cl)c3)sc2n1 | 31.9% (inactive)

Structure (SMILES) | protection from H2O2 cell death
CCCCNC(=O)C(C)N(CCN(C)C)C(=O)CCCCCN1C(=O)NC(c2ccc(Cl)cc2)C(C(=O)OCc2ccccc2)=C1C (stereo not given) | -27% (inactive)
Cc1cc(C)c(CN2CCN(C(=O)Cn3ccc(NC(=O)OCc4ccccc4)nc3=O)CC2)c(C)c1 | -25% (inactive)
CCOn1c(=O)c(=O)n(O)c2ccccc21 | 3.3% (inactive)
O=C1OC[C@@H]2CCCN2C(=O)[C@H](CC(=O)N(CCO)Cc2ccccc2)C/C=C\CC[C@@H]1Cc1ccc(F)cc1 | 2.9% (inactive)
c1ccc(CCc2ccccn2)cc1 | -1.9% (inactive)
COc1ccc(C(C(=O)NCc2ccccc2)N(Cc2cccs2)C(=O)c2cnccn2)cc1 (stereo not given) | 79.8% (active)
CC(C)c1c(C(=O)N/N=C/c2ccccc2C(=O)O)nnn1-c1nonc1N | 5.1% (inactive)
CCOC(=O)c1[nH]cnc1C(=O)NC1CCCCC1 | 5.2% (inactive)
COC(=O)c1ccc(C(NC(=O)OCc2ccccc2)/C(F)=C/[C@@H](C)C(=O)O)cc1 (stereo not given in full) | 1.8% (inactive)
CC(=O)NC(c1cccs1)c1cc(Br)c2cccnc2c1O (stereo not given) | 43.4% (inactive)
Cc1cccc(NC(=O)N2CCCCCC2)c1C | -0.5% (inactive)
Cc1onc(-c2ccccc2Cl)c1C(=O)OCc1nnc(-c2ccccc2)o1 | -13.6% (inactive)
c1ccc(-c2cn3c(n2)CCc2ccc4cccnc4c2-3)cc1 | 61.6% (active)
CNc1nnc(-c2ccco2)s1 | 3.7% (inactive)
Cc1ccc(S(=O)(=O)N2CCCCC2)cc1NC(=O)c1cccnc1 | 12% (inactive)
CC(C(=O)Nc1ccc(S(=O)(=O)N2CCCC2)cc1)N(C)Cc1ccc(F)cc1 (stereo not given) | 0.3% (inactive)
CO/N=C(/CS(=O)(=O)c1ccc(Br)cc1)c1ccc(OC)cc1 | -11.9% (inactive)
CCc1ccc2c(c1)cc(CN(C(=S)Nc1ccccc1Cl)C1CC1)c1nnnn12 | -3.2% (inactive)
Cc1nc(N2CCOCC2)c2c(C)c(C(=O)Nc3ccc(C(F)(F)F)cc3)sc2n1 | -3.8% (inactive)
O=C(CNC(=O)c1ccc(Cl)cc1Cl)NCC(=O)Nc1ccccc1N1CCOCC1 | -2.6% (inactive)
CC(=O)c1ccc(-c2cnc3c(NC=O)cc(-c4cccc(NS(C)(=O)=O)c4)cn23)cc1 | 64.4% (active)
CC(=O)Nc1cccc(-c2cc(NC=O)c3ncc(-c4ccc(F)c(Cl)c4)n3c2)c1 | 47.5% (inactive)

Structure (SMILES) | protection from H2O2 cell death
CCN(CC)CCCNC(=O)c1c(O)c2cc(F)cc3c2n(c1=O)C(C)CC3 (stereo not given) | 22.2% (inactive)
O=C(NCC(=O)N(CC1CCCO1)C(C(=O)NC1CCCCC1)c1ccccc1)c1ccco1 (stereo not given) | 2.8% (inactive)
CCc1nc2ccc(C(=O)NC3CCN(Cc4ccccc4)CC3)cn2c1N(C)CCN1CCOCC1 | 7% (inactive)
O=C(COc1ccccc1O)NC1CCCC1 | -0.6% (inactive)
COc1ccc(N(CC(=O)N/N=C/c2cccs2)S(=O)(=O)c2ccc(OC)c(OC)c2)cc1 | 52.7% (active)
CCOc1cc2c(Cl)ncnc2c(OCC)c1OCC | 0.8% (inactive)
CCOc1ccc(-c2ccc(SCC(=O)N3CCOCC3)nn2)cc1 | -13.9% (inactive)
N#Cc1ccsc1NC(=O)CN1CCN(S(=O)(=O)c2cc(Cl)ccc2Cl)CC1 | 8.3% (inactive)
CCCc1nc2ccccc2c(C(=O)OCc2nnc(-c3cc(OC)c(OC)c(OC)c3)o2)c1CC | 64.8% (active)
Cc1c(Cl)c([N+](=O)[O-])nn1Cc1ccc(C(=O)N/N=C\c2cc(Cl)ccc2O)o1 | 67.5% (active)
O=C(c1ccncc1)N1CCN(S(=O)(=O)c2cc(C(F)(F)F)cc(C(F)(F)F)c2)CC1 | -1.3% (inactive)
Cc1c(C(=O)O)nnn1-c1nonc1N | 3.3% (inactive)
COc1cc(Br)cc(/C=N/c2ncn[nH]2)c1O | 88.7% (active)
CCOc1ccc(NC(=O)[C@H](C)NC(=O)C2CC(=O)N(c3ccc(OC)cc3)C2)cc1 (stereo not given in full) | -1.8% (inactive)
CC1(C)OC(=O)C2=C(CC(c3ccccc3)OC2CCc2ccccc2)O1 (stereo not given) | -19.2% (inactive)
CCn1c(/C=N/NC(=O)c2ccc(OC)cc2)nc2ccccc21 | 50.7% (active)
CN(Cc1c(F)cccc1Cl)C(=O)COC(=O)Cn1cnc2ccccc2c1=O | -4% (inactive)
COCCNC(=S)c1ccc(OC)cc1 | 5.4% (inactive)
CC(=O)NC(c1cccc(F)c1)c1nc(-c2cccc(F)c2)cs1 (stereo not given) | -2.7% (inactive)
Cc1cccc(NC(=S)NCCc2ccc(Cl)cc2)c1C | -6.5% (inactive)
N#Cc1ccccc1NC(=O)c1cccc(COc2ccc(Cl)cc2Cl)c1 | -3.6% (inactive)
Cc1[nH]n(-c2cccc(Cl)c2)c(=O)c1/C=N/n1c(C)nc2ccccc2c1=O | 50.4% (active)
